These results are taken from the OligoGym collection.
Also: reference of the scale not given here.

For the first test, the target named is CAPRIN1. As to the kind of experiment: pooled miR-30 sensor sort-seq; sequence = guide strand. The following applies: shRNA.
In turn, TATTGTTTTCTGAATATCTTGA displayed a sensor-assay potency score (higher = more potent) of 0.459.
Still for that read-out and setting: then AATATCTTGACTTAGTGCCATG, with -1.68; and TTTACATTGATTCCACTGCTAT, with -0.568.
The same measure, in the same setting: the result for TTTCTGAATATCTTGACTTAGT reads -0.78.
Same read-out and setting: then TTGATAGCCAGAGTAATCCCGG, with -0.0464; and TAGATAATAACTCTTCTGGTAA, with -0.812.
For the sequence TTTCTTGTCGATCACCCCGAGA, the sensor-assay potency score (higher = more potent) was -1.14.
On the same count and under the same terms, then TTACATACTCTGTTGATTCAAC, with 0.0551.
Same read-out and setting: the result for TAACATATTATGGTACACTGGC reads 0.119; that for TACAGGAACTTGATTAGGCTGA, 0.0825; that for TTGACTGAAAAACACGCTCAAC, -1.28.

In another test the target is CASK. The description is as above. The note with it: shRNA.
In turn, TAAAGCATTCCATCTGAGCTAT registered a sensor-assay potency score (higher = more potent) of -0.371.
Same read-out and setting: then TAAGATGTCAGACTCCTTCTGC, with 0.313; and TTCATGTGCCACTACGTCGTGA, with -0.762; and TAAAATACGCTTTAGTTCCTTT, with -0.108.
As for TTGTGCTCTTACATAGATCTGT, the sensor-assay potency score (higher = more potent) was found to be 0.417.
Still for that read-out and setting: the result for ATTTGTGACTTGACACAGCGGC reads 0.473; that for TATATGTCTCCAATAACTCTAC, -0.605.
Same read-out and setting: then TTTCTCTGTTGATACATCGTCG, with -0.203; and TAGTAGTGTGTGAAGATGCTGA, with 0.139; and TTTTGAAACTGTACCAGCCGAA, with -0.413.
Same read-out and setting: the result for TTACATAGATCTGTCGTCCTTT reads 0.751; that for TACATCGTCGTACAACACTGAA, -1.22.

The target in the next test is CASP8. Described as above. The note with it: shRNA.
TTTCTTGTCATCCTTGTTGCTT: the sensor-assay potency score (higher = more potent) was -0.189.
Still for that read-out and setting: then TAACCTGCCTAACTCCACGTGC, with -0.566.
The same measure, in the same setting: the result for ATAGATAACAATCTGAATCATA reads -0.657; that for TATTAATAGATGATCGACCCTC, -0.244; that for TACTGTGCAGTCATCGTGGGGC, 0.503.
Still for that read-out and setting: then ATAGTCGTTGATTATCTTCAGC, with -0.538.
Turning to TTACTTTCAATAACCACCCTGG, the sensor-assay potency score (higher = more potent) amounted to 0.486.
Same read-out and setting: the result for TTTCTGCTGAAGTCCATCTTTT reads -1.01; that for TAAACTTTGTCCAAAGTCTGTG, -0.0888; that for TAGATTTGCTCTACTGTGCAGT, 0.44.
Same read-out and setting: the result for TTGATTTGGGCACAGACTCTTT reads -0.862.
Still for that read-out and setting: then TAGTTGATAGATAACAATCTGA, with -0.246; and TTAGTGTGAAAGTAGGCTGAGG, with -0.589.
As to TTTACTTTCAATAACCACCCTG, the sensor-assay potency score (higher = more potent) was 0.433.
On the same count and under the same terms, then TTGAGGTGATGATAAATCCATT, with -0.92; and TTCTTGTCATCCTTGTTGCTTA, with -0.496.
